Over roughly 39,000 sequences, “fluorescence intensity (a.u.)” has its median near 4,300; the highest 2% begin near 39,000. For the sample, the highest values were picked, then their nearest neighbours and some sequences at random.

The experiment concerns the target T1, OsSMF1 (Oryza sativa, UniProt Q6ZLB0 1-436).
T1 sequence: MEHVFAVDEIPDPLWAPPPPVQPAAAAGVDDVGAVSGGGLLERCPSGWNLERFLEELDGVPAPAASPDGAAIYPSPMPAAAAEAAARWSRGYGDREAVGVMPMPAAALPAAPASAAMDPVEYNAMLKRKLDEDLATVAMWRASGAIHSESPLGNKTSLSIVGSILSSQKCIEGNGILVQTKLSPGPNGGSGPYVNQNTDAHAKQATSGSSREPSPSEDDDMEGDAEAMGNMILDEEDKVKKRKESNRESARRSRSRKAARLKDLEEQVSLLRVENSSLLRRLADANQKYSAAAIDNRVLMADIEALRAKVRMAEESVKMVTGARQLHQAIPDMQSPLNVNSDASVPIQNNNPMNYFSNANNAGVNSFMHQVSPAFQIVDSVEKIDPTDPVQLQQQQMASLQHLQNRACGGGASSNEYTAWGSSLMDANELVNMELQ
The experiment in a line: protein-binding microarray (RPBM); PBS, 2% BSA, 51.3 ng/ul salmon testes DNA, 50 uM zinc acetate, 200 nM TF, 25 C, 1 h; high values mean tight binding. Particulars: protein: recombinant; tags: N-terminal polyhistidine and DsRed monomer fusion (pET32a); chain copies: 2; label: CyDye5-dUTP incorporated in the synthesized complementary strand; 3' TTTTT single-stranded linker to array surface; dsDNA, one strand shown. The procedure, abridged:
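Transcription factors were made in E. coli BL21-CodonPlus as N-terminal fusions to a polyhistidine tag and DsRed, then purified on Ni–NTA. After primer extension with Cy5-dUTP and blocking with 2% BSA, a custom Agilent array was exposed for 1 h at 25 °C to 200 nM protein in PBS, 2% BSA, salmon testes DNA and 50 µM zinc acetate. Washed arrays were scanned on an Axon 4000B, and the binding signal is per-feature fluorescence intensity in arbitrary units.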
Regarding “GGATTAATTAGTCTCAAAAGATTCGTCTCGCGGTTTCCAGCGGAGTCACCTAGTGCAG”, the binding signal is 29400 fluorescence intensity (a.u.). Take “ATTAGGCTCAAAAGATTCGTCTCGCGATTTTCAGACGAGCCGGAGTCACCTAGTGCAG”: the binding signal is 41800 fluorescence intensity (a.u.). As for “GGTGTCGCGTCGCGTCTGCAGTAGAAATGGAAGCCTGGGGCGGAGTCACCTAGTGCAG”, the binding signal is 3230 fluorescence intensity (a.u.). On to “TCCAATCAGACGACTATTCCTATGTTTTACAATTCTCTATCGGAGTCACCTAGTGCAG”, for which the binding signal is 51200 fluorescence intensity (a.u.). For “AAACGAATCTAGGAATATATGTGACACATCATAGTACTACCGGAGTCACCTAGTGCAG”, the binding signal was 4370 fluorescence intensity (a.u.). Turning to “CATTTCCAAATTACATGTATGAATCCAACCAAAACTTTTCCGGAGTCACCTAGTGCAG”, the binding signal was 17200 fluorescence intensity (a.u.). As for “AGTAAATCCACATCAACAGCATTCTGTTGTTAACTCTGCCCGGAGTCACCTAGTGCAG”, the binding signal was 6820 fluorescence intensity (a.u.). “TCGGCAAGCTGAGACGGCTAGTGAACCTATCAGCCATCAGCGGAGTCACCTAGTGCAG”: the binding signal was 15900 fluorescence intensity (a.u.). With “GCGCATTGGCGAGGACTGCGACTATCTGGGAAGCGTGAAGCGGAGTCACCTAGTGCAG”, the binding signal was 51500 fluorescence intensity (a.u.).

As to “GCACAGGCTTGACACCAGTCGAGCCGAGCCGAAACCCCGTCGGAGTCACCTAGTGCAG”, the binding signal is 3270 fluorescence intensity (a.u.).

Take “TCAAATTGAAAGTTTCCAAAATTTTCAAATCTGGACTTGACGGAGTCACCTAGTGCAG”: the binding signal was 43500 fluorescence intensity (a.u.). To “AATTTACAAGGTAAAATTTTATACCACCTTATATACTTTGCGGAGTCACCTAGTGCAG” belongs 4160 fluorescence intensity (a.u.); to “AATCAAACTTTCAATTTTAGCGTGAACTAAACACACCCTTCGGAGTCACCTAGTGCAG”, 3680 fluorescence intensity (a.u.); to “AGTGCCACTTAAGCGCCACATCAACGCCACATGGAAAGAACGGAGTCACCTAGTGCAG”, 4210 fluorescence intensity (a.u.). Regarding “CACTTTTATGACATTTTCAACCATACTATTTTCCTTAAAGCGGAGTCACCTAGTGCAG”, the binding signal is 39800 fluorescence intensity (a.u.). To “AGTTTTGTACGCATGTGTGGCGCTGACGTCATGCCCGATCCGGAGTCACCTAGTGCAG” belongs 18000 fluorescence intensity (a.u.); to “TATGACATCGGCTCAAAGATAAATGATATGTCATCGGCATCGGAGTCACCTAGTGCAG”, 3540 fluorescence intensity (a.u.); to “TGGAAAGAATACAGTATGATATGGTCTTATTTTGTCTGCCCGGAGTCACCTAGTGCAG”, 41200 fluorescence intensity (a.u.). With “CCCCACTGATGATGATGATGACTCGATTCTATTCCACCGCCGGAGTCACCTAGTGCAG” the figure was 5550 fluorescence intensity (a.u.); with “TCTTGATGATGTGGAGTTTATGGAAACTATGTCTAGTGTTCGGAGTCACCTAGTGCAG”, 7560 fluorescence intensity (a.u.). Consider “CTGACGAGCAGAACATTAGCTATCCTATCCAGAATAGTTTCGGAGTCACCTAGTGCAG”, for which the binding signal was 47400 fluorescence intensity (a.u.). On to “TGGACCTGAACCGAACCACTAAGTAGTAGTACGTGTGAGGCGGAGTCACCTAGTGCAG”, for which the binding signal was 41100 fluorescence intensity (a.u.).

For “CTTGCCGTCGACGCGAAGGAACCGCCACCCGACGTCAGCTCGGAGTCACCTAGTGCAG”, the binding signal is 5610 fluorescence intensity (a.u.). To “AAAATTATTAACTTCTTGTTTCGATCACCCTAATAAATAGCGGAGTCACCTAGTGCAG” belongs 41000 fluorescence intensity (a.u.); to “TCTCCCCTCTCCTTCCTCCTCTCCTTTCCCCTCCTCTCTTCGGAGTCACCTAGTGCAG”, 17100 fluorescence intensity (a.u.); to “GGCGGAGACGCGGGCGTGGCTCGGCGGCCTGCTAGTGTGACGGAGTCACCTAGTGCAG”, 3340 fluorescence intensity (a.u.). On to “TGGATTACTCATAATGATTATGTCATATAGGTGATGTTGCCGGAGTCACCTAGTGCAG”, for which the binding signal is 3440 fluorescence intensity (a.u.). To “ATGTCGCTGTGGCTCATCCGGCCCAAGCCCATTTCCCCACCGGAGTCACCTAGTGCAG” belongs 29500 fluorescence intensity (a.u.); to “AAGAGTCGGGTTGTGCTGACCCAAAAGCACGACAGCCCATCGGAGTCACCTAGTGCAG”, 3250 fluorescence intensity (a.u.). With “AGGGGCGGAGGGCAGCGATTTTGGTTGGTAGTAGTACGGGCGGAGTCACCTAGTGCAG” the figure was 3610 fluorescence intensity (a.u.); with “TTCTGTAACATAGGCTAACGTCAACGTGGCATTCATTTTGCGGAGTCACCTAGTGCAG”, 13200 fluorescence intensity (a.u.); with “ACCTCCGGCCCACGGACGCGACGCGCTTACACACATGGCCCGGAGTCACCTAGTGCAG”, 3580 fluorescence intensity (a.u.). To “TGTGATTGTATTGGTTACTAGAGTAGTATTTAGTAGAGATCGGAGTCACCTAGTGCAG” belongs 42200 fluorescence intensity (a.u.). In the case of “CTCTAAATTTGTGCAGATGTGTCACCTAGATCCCTGAACTCGGAGTCACCTAGTGCAG”, the binding signal is 4340 fluorescence intensity (a.u.). In the case of “AATATGAACTGATAGGATTTGTTTTCACACCATACCAAACCGGAGTCACCTAGTGCAG”, the binding signal is 59700 fluorescence intensity (a.u.). Take “ACTAGGATGTCACAACAGCCAAACCATCCATATACTGCCACGGAGTCACCTAGTGCAG”: the binding signal is 3170 fluorescence intensity (a.u.). For “TTGCCGTATCGGCTCGCCTGAAAGCGTGTCATTAGCATGACGGAGTCACCTAGTGCAG”, the binding signal is 3950 fluorescence intensity (a.u.). To “ATTCAGTGCAGCAGCTGCAGGCCAAGCAGGCAGCACAGCACGGAGTCACCTAGTGCAG” belongs 3610 fluorescence intensity (a.u.); to “GGCTTCCCGCGCCACAAGCTTTGCCGCCACCTCCTCCTCGCGGAGTCACCTAGTGCAG”, 3230 fluorescence intensity (a.u.); to “AGCTTACTATGATACCGATGAACACGTTATGACAACAAACCGGAGTCACCTAGTGCAG”, 3880 fluorescence intensity (a.u.).

For “AATGCTAAGGGACAACGTCAGCGGGTTAGTGCAAGGTAAGCGGAGTCACCTAGTGCAG”, the binding signal is 6630 fluorescence intensity (a.u.). With “AGATTAGTTTTCCCATATATTTCTTGTCAGTCGTCGTCATCGGAGTCACCTAGTGCAG” the figure was 3760 fluorescence intensity (a.u.); with “AAAATAAAATTTATTAATAATATTTTATCTATATTTACGACGGAGTCACCTAGTGCAG”, 30400 fluorescence intensity (a.u.); with “AGATGGCGGCGGCGGCGCAGATCCGGCCTCCACGCGCGCACGGAGTCACCTAGTGCAG”, 3940 fluorescence intensity (a.u.). With “TAGTGTTTGTTTTGGGTTGTGCTCAGCTTAGCTCTGGTGTCGGAGTCACCTAGTGCAG” the figure was 39800 fluorescence intensity (a.u.).

(Values after paper PMC7819943, “Rice protein-binding microarrays: a tool to detect cis-acting elements near promoter regions in rice”.)
